The record followed here is PubChem BioAssay (NCI).

About 83,000 compounds went through this panel and 20% of them were active in at least one assay; those are over-represented in the sample as a whole.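 Treatment: one concentration, 48 hours, 96-well format. Scoring: percent growth, with anything below 10 considered active.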 Unmarked numbers belong to inactive results. Activity calls are given as the source filed them.

In the test the test system is SNB-75 CNS. The test is described as follows: NCI-60 one-dose screen, 48 h (100 = growth as untreated, 0 = no growth, -100 = all killed). To be noted: 10 µM unless noted. How it is done:
Growth inhibition of the SNB-75 human tumor cell line is measured as a screen for anti-cancer activity. Cells are grown in 96 well plates and exposed to the test compound for 48 hours. Compounds are tested at a single concentration, which is 10^-5 M for most compounds. The reported endpoint is percent growth (GI% or GIPRCNT), where numbers from 0 - 100% represent growth inhibition, and numbers from -100% - 0 represent cell death. For example, a value of 40 represents 60% growth inhibition. A value of 0 means no net growth occurred over the course of the experiment. A value of -40 indicates 40% of cells at the beginning of the experiment died by the end of the experiment. A value of -100 means all cells are dead at the end of the experiment.
NCI-60 Human Tumor Cell Lines Screen was performed using the standard one-dose NCI protocol, which is described in more detail at https://dtp.cancer.gov/discovery_development/nci-60/default.htm.
Compounds with GIPRCNT values below 10 were considered active. Activity score was based on GIPRCNT using the following formula: […]
Score is 0 for GIPRCNT values of 100 or above, 50 for GIPRCNT values of 0, and 100 for GIPRCNT values of -100.
Consider `CC(=O)N1CC(=O)NC1=S`, for which the growth is 89.2%.

In the case of `CC1(C)OC2C(COC(c3ccccc3)(c3ccccc3)c3ccccc3)OC(c3c[nH]c4c(N)ncnc34)C2O1` (stereo not given), the growth is 61.9%. `Nc1ccc(C(=O)/C=C/c2ccccc2)cc1`: the growth is 104%. The figure for `COc1cc(-c2ccc(-[n+]3nc(-c4ccc([N+](=O)[O-])cc4)nn3-c3ccc([N+](=O)[O-])cc3)c(OC)c2)ccc1-[n+]1nc(-c2ccc([N+](=O)[O-])cc2)nn1-c1ccc([N+](=O)[O-])cc1` is -35.8% (active); for `O=C(Nc1ccc(Cl)c(Cl)c1)OCc1ccco1` it is 8.5% (active).

Take `CCCCCCCCc1cc(Cl)c(O)c(Cl)c1`: the growth is 98.4%. Next, `O=[n+]1c2ccccc2n([O-])c2cc(Cl)ccc21`: 50.7%; `COc1cc(/C=C/c2ccnc3ccccc23)cc(OC)c1OC`: -3.85% (active). Next, `CC(C)(C)c1ccc(O)c(Br)c1`: 77%; `Cc1cc(I)nc2ccccc12`: 99.7%; `Nc1cc(-c2ccccc2)ccc1O`: 105%. As for `CCCCOS(=O)(=O)c1ccccc1`, the growth was 85.9%. Next, `O=C1C=CC(=O)N1c1cc(Cl)c(Cl)cc1Cl`: 82.1%.

As for `COc1cc(NC(=O)C2=C(C)NC(C)=C(C(=O)Nc3cc(OC)c(Cl)cc3OC)C2c2cccc([N+](=O)[O-])c2)c(OC)cc1Cl`, the growth is 45.3%.

Regarding `NCCCN(CCCN)CCCNCc1c2ccccc2c(CNCCCN(CCCN)CCCN)c2ccccc12`, the growth is 104%. The figure for `COc1ccc2nc3cc(Cl)ccc3c(NCCCCCN3CCCCC3)c2c1` is -98.1% (active); for `COc1cc(/C=C2\SC(=S)N(/C=C/c3nc4ccccc4[nH]c3=O)C2=O)cc(OC)c1OC` it is 66.9%.

Take `NC(=Nc1nc(-c2ccccn2)cc2ccccc12)c1ccccn1`: the growth is 41%. Turning to `O=C(c1ccccc1)C(Br)[N+](=O)[O-]` (stereo not given), the growth is 86.3%. The figure for `COc1cc2c(c(OC)c1OC)-c1ccc(NCc3ccccc3)c(=O)cc1[C@@H](NC(C)=O)CC2` is 32.9%. Next, `CN=C(N)N/N=C(\c1ccccc1)c1ccc(Br)cc1`: 9.3% (active).

With `O=C(Nc1cccc(C(F)(F)F)c1)Oc1ccc(Cl)c2cccnc12`, the growth is 65.9%. Next, `Cc1nn(CCO)c(C)c1N=[N+]([O-])c1c(C)nn(CCO)c1C`: 52.4%; `COC(=O)c1cc([N+](=O)[O-])cc([N+](=O)[O-])c1Cl`: 90.4%. Next, `O=C(/C(Cl)=N/O)c1ccc(-c2ccccc2)cc1`: 113%; `CN(C)c1ccc(/C=C/c2nccc3ccccc23)cc1`: 98.8%; `CCOc1ccc(C(CN2CCOCC2)C(C)=O)cc1OC` (stereo not given): 85.9%. Turning to `N=C(N)Sc1cccc[n+]1[O-]`, the growth is 61.5%. As for `CCNc1nnnn1CC`, the growth is 90.4%. For the compound `CC(=O)OC1CC2CCC1(C)C2(C)C` (stereo not given), the growth is 93.5%. As to `Clc1ccccc1C(c1ccccc1)(c1ccccc1)n1ccnc1`, the growth is 44.1%. The figure for `N#CC(I)CS(=O)(=O)c1ccccc1` (stereo not given) is 95.5%; for `CN(C)c1ccc(/C=C/c2sc3ccc4ccccc4c3[n+]2C)cc1` it is -95.6% (active); for `O=C(O)c1ccc2c(c1)C(=O)c1ccccc1C2=O` it is 91.6%. The figure for `Oc1c(C(Nc2ccccc2)c2ccccc2)ccc2cccnc12` (stereo not given) is 70.8%; for `O=C(CCl)N(c1ccccc1)c1ccccc1` it is 105%. The figure for `Oc1c(Cl)cc(Cl)cc1C(c1cc(Cl)cc(Cl)c1O)C(Cl)(Cl)Cl` is -7.64% (active); for `CN1CSC(=S)N(Cc2ccccc2)C1` it is 98.1%; for `CC1=CC(=O)C=CC1(C)C(Cl)(Cl)Cl` (stereo not given) it is 109%. As for `CCCC[n+]1c(/C=C\c2c(OC)cc(OC)cc2OC)ccc2ccccc21`, the growth is -13.2% (active).
